# The campaign covered roughly 50,000 compounds. About 800 (1.6%) showed an effect of 50% or more. The entries come from a sample that favours strong results as a whole.
# Target: Bcl-2-like protein 10 (Homo sapiens) (UniProt Q9HD36)
# Assay: Phenotype converters, Bcl-B/TR3 peptide binding displacement, primary biochemical FP (AID 1240);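 also: 0% = Bcl-B with tracer peptide and DMSO and 100% = tracer peptide lacking Bcl-B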
# Conditions: GST-Bcl-B / FITC-TR3 peptide fluorescence polarization; stronger effect = higher value; compound at 3.75 mg/L
# Chain of Bcl-2-like protein 10 (Homo sapiens) (Q9HD36 whole entry, looked up): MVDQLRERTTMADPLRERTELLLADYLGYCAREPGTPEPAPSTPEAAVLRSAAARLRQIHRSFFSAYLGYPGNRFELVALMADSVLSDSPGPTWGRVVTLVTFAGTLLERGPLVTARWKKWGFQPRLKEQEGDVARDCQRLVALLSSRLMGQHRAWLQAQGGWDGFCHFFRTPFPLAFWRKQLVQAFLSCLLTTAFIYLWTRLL
row,Compound,displacement [%]
1,Cc1ccc(C)c(NC(=O)/C=C/c2ccc(C)o2)c1,10.2
2,CCOc1ccccc1NC(=O)c1c(NC(=O)c2ccccc2Br)sc2c1CCCC2,-3.8
3,O/N=C\c1ccc(-c2ccc(Cl)c(Cl)c2)o1,-7.3
4,O=c1cc(C(F)(F)C(F)(F)F)c2cc3c4c(c2o1)CCCN4CCC3,66.7
5,Cc1c(NC(=S)NC(=O)c2ccco2)cccc1-c1nc2ncccc2o1,9.2
6,Cc1cccc(N2C(=O)/C(=C/c3ccc(N(C)C)cc3)SC2=S)c1,-5.4
7,Cc1[nH]n(-c2ccc([N+](=O)[O-])cc2)c(=O)c1C=NC1CCCCC1,-1.9
8,CC(Sc1nnc(N)s1)c1ccccc1 (stereo not given),5.2
9,COc1ccc(OC)c(/C=C(/C#N)C(=O)Nc2cccc(Br)c2)c1,100
10,COc1ccccc1/C=C1\SC(=N)N(c2ccc(F)cc2)C1=O,-8.6
11,O=c1[nH]c(=S)[nH]c(O)c1C=Nc1ccc(Cl)c(Cl)c1,-7
12,Cc1cc(-n2c(C)cc(C=O)c2C)ccc1I,-15.5
13,CCOC(=O)c1c(NC(C)=O)sc(I)c1-c1ccccc1,0.8
14,CCOc1cc(/C=C2/C(=O)NC(=O)N(c3ccc(OC)cc3)C2=O)ccc1OCCOc1ccc([N+](=O)[O-])cc1,-0.9
15,O=C(CCN1C(=O)c2ccccc2C1=O)Nc1ccccc1C(=O)N1CCOCC1,10
16,COc1ccc(Cl)cc1N(CC(=O)NCC(C)C)S(=O)(=O)c1ccc(C)c([N+](=O)[O-])c1,16.7
17,CCOc1cc(/C=C2\SC(=S)N(Cc3ccco3)C2=O)ccc1O,-18.8
18,N#C/C(=C\c1cccs1)c1nc(-c2ccc(Cl)cc2Cl)cs1,129
19,CCOC(=O)C1=C(C)N=c2s/c(=C/c3ccc(I)o3)c(=O)n2C1c1ccccc1OC (stereo not given),14.5
20,COc1ccc(-n2nc3cc(C)c(NC(=O)c4cc5ccccc5o4)cc3n2)cc1,2.4
21,COc1cc(/C=C2/C(=O)NC(=O)N(c3ccc(C)cc3)C2=O)ccc1OCCOc1ccc([N+](=O)[O-])cc1,10.8
22,Cc1[nH]c2ccccc2c1/C=C(/C#N)C(=O)Nc1cccc(Br)c1,-17.5
23,Cc1oc2ccc(OCc3c(F)cccc3Cl)cc2c1C(=O)O,11.7
24,Cc1oc2c(CN3CC4(C)CC3CC(C)(C)C4)c(O)ccc2c(=O)c1-c1nc2ccccc2s1 (stereo not given),11.2
25,Cc1cccc(NC(=O)CN(c2cccc(Cl)c2)S(C)(=O)=O)c1,3.9

row,Compound,displacement [%]
1,O=C1/C(=C/c2ccc(I)o2)SC(=S)N1c1cccc(C(F)(F)F)c1,55.7
2,COc1cc(/C=C2/C(=O)NC(=S)N(c3ccccc3)C2=O)ccc1OCc1ccc([N+](=O)[O-])cc1,4
3,O=C(O)CCCCCN1C(=O)C(O)=C(C(=O)/C=C/c2ccccc2)C1c1cccc([N+](=O)[O-])c1 (stereo not given),96.1
4,CN1C(=O)/C(=C/c2ccc(O)c(O)c2)SC1=S,14
5,O=C(O)CCCC(=O)OCc1ccco1,31.3
6,Cc1cccc(OCCn2c(N)nc3ccccc32)c1,-10.3
7,O=C(Nc1ccc(O)c(-c2nc3ccccc3o2)c1)c1cc2ccccc2o1,-10.8
8,Cc1cc(Nc2ccc3c(c2)n(C)c(=O)n3C)n2c(nc3ccccc32)c1C#N,22.5
9,Cc1cccc(NC(=O)C(=O)NCc2ccco2)c1C,11
10,CCOC(=O)C(=O)Nc1nc(C23CC4CC(CC(C4)C2)C3)cs1,3.2
11,O=[N+]([O-])c1ccc(-c2ccc(/C=N/n3cnnc3)o2)cc1,139
12,Cc1cc(/C=C2/NC(=O)NC2=O)c(-c2ccccc2)n1-c1ccccc1,-5.1
13,Cc1ccsc1/C=C1/SC(N2CCCC2)=NC1=O,1.4
14,O=C1OC(c2ccccc2)=C/C1=C/c1ccc2c(c1)OCO2,-0.2
15,CCOC(=O)c1ccc2c3c(onc13)-c1ccccc1C2=O,120
16,O=C(/C=C/c1ccc(-c2cc(Cl)ccc2Cl)o1)c1ccco1,126
17,COc1cc([N+](=O)[O-])ccc1-c1ccc(/C=C2/C(=N)N3N=C(C(C)C)SC3=NC2=O)o1,77
18,O=c1oc2c(CN3CCOCC3)c(O)ccc2cc1-c1nc2ccccc2s1,118
19,O=C1OC(c2ccccc2F)=N/C1=C\c1ccccc1[N+](=O)[O-],4.1
20,COCCOC(=O)c1c(C)oc2ccc(OCc3c(F)cccc3Cl)cc12,6.9
21,CCc1ccc(OCC(=O)Nc2ccc(-c3nc4cc(C)c(C)cc4o3)c(O)c2)cc1,118
22,O=S(=O)(c1ccc2ccccc2c1)N1CCC(Cc2ccccc2)CC1,-21.4
23,Cc1cccc(N2C(=O)CC(SC(=N)N3N=C(c4cccs4)CC3c3ccc(Br)cc3)C2=O)c1 (stereo not given),5.6
24,O=C(Nc1cccnc1)c1cccc(C(=O)Nc2cccnc2)n1,-7.2
25,CCOc1ccc(NC(=O)CC2S/C(=N\N=C\c3ccc(O)c(OC)c3)NC2=O)cc1 (stereo not given),9.6

# From PubChem BioAssay AID1240 (Sanford-Burnham Center for Chemical Genomics, 2008)
